Set-up in all cases: species or system human, MV4-11 + K-562 + COLO205 + SK-N-BE2 + OVCAR-8
The test system of one test is ACAD11. The settings on record: read-out: apparent Kd, n = 1.
Another test relates to CDC7. The settings on record: read-out: apparent Kd, n = 1.
Another test relates to CDK5. The settings on record: read-out: apparent Kd, compound concentrations: 100 nM and 1000 nM (sheet 'Samples'), n = 1.
The test system of a further test is JAK2. The settings on record: read-out: apparent Kd, n = 1.
For the next test, the system named is MAP2K1. The note with it: read-out: apparent Kd, compound concentrations: 100 nM and 1000 nM (sheet 'Samples'), n = 1.
The next test has as its system MAP4K1. The note with it: read-out: apparent Kd, n = 1.
The subject of the next test is ULK3. The note with it: read-out: apparent Kd, n = 1.
The next test has as its system ATR. The settings on record: read-out: apparent Kd; compound concentrations: 100 nM and 1000 nM (sheet 'Samples'), CATDS: 1.78741670317108E-2; n = 1.
A further test has as its system T1, DJA1.
T1 construct: gene DNAJA1
The note with it: read-out: apparent Kd, compound concentrations: 100 nM and 1000 nM (sheet 'Samples'), n = 1.

A further test relates to FRK. The note with it: read-out: apparent Kd; compound concentrations: 100 nM and 1000 nM (sheet 'Samples'), CATDS: 1.6945625051929199E-2; n = 1.
The subject of the next test is FYN. The note with it: read-out: apparent Kd; compound concentrations: 100 nM and 1000 nM (sheet 'Samples'), CATDS: 1.7018948843541101E-2; n = 1.
A further test relates to IRAK4. The settings on record: read-out: apparent Kd, n = 1.
Another test concerns NLK. The settings on record: read-out: apparent Kd, n = 1.
In a further test the test system is STK26. The settings on record: read-out: apparent Kd, compound concentrations: 100 nM and 1000 nM (sheet 'Samples'), n = 1.
A further test deals with PRKCB. The note with it: read-out: apparent Kd, n = 1.
In the next test the test system is CDK6. The settings on record: read-out: apparent Kd, n = 1.
For a further test, the system named is NQO2. The note with it: read-out: apparent Kd, n = 1.
Another test concerns PIK3CA. The settings on record: read-out: apparent Kd, compound concentrations: 100 nM and 1000 nM (sheet 'Samples'), n = 1.
The test system of the next test is JAK1. The note with it: read-out: apparent Kd; compound concentrations: 100 nM and 1000 nM (sheet 'Samples'), CATDS: 1.5080552204992799E-2; n = 1.
The mark [1] stands for this setting: compound concentrations:100 nM and 1000 nM (sheet 'Samples').

Where two headings read alike, the source gives them in different places.

This is an account of results in article PMC11062922 (Nature Chemical Biology, 2023).

As for `O=C(O)C(F)(F)F.O=c1[nH]ccc2nc(N[C@@H]3CCNC3)nc(Nc3ccc4c(c3)S(=O)(=O)CC4)c12` [GSK2181306A], the potency estimated from few doses in the test on ACAD11 (compound concentrations: 100 nM and 1000 nM (sheet 'Samples'), CATDS: 2.2275059319964801E-2) is 145 nM; with CDC7 (compound concentrations: 100 nM and 1000 nM (sheet 'Samples'), CATDS: 3.8653220202105501E-2), 57.1 nM; in the test with CDK5 (CATDS: 1.15516504850929E-2), 571 nM; in the test with JAK2 (compound concentrations: 100 nM and 1000 nM (sheet 'Samples'), CATDS: 1.0295673104193499E-2), 781 nM; with MAP2K1 (CATDS: 9.6647970877986305E-3), 947 nM; in the test with MAP4K1 (compound concentrations: 100 nM and 1000 nM (sheet 'Samples'), CATDS: 1.18408436386705E-2), 536 nM. Moreover, the potency estimated from few doses with ULK3 (compound concentrations: 100 nM and 1000 nM (sheet 'Samples'), CATDS: 1.2312862576378401E-2) is 487 nM.
For `CCn1c(-c2cccnc2O)nc2cnccc21` [SB-736715], the potency estimated from few doses in the test on ATR was 919 nM; in the test on DJA1 (CATDS: 1.9156343081097999E-2) it was 812 nM; with FRK, 1010 nM; with FYN, 1010 nM; with IRAK4 (compound concentrations: 100 nM and 1000 nM (sheet 'Samples'), CATDS: 1.2053772539955101E-2), 2160 nM; in the test with MAP2K1 (CATDS: 1.2472945477492101E-2), 1980 nM. Also, the potency estimated from few doses in the test with NLK (compound concentrations: 100 nM and 1000 nM (sheet 'Samples'), CATDS: 1.3463251782528499E-2) was 1640 nM; in the test with STK26 (CATDS: 1.4283028006721699E-2), 1440 nM.
Take `O=C(O)C(F)(F)F.O=C(O)C(F)(F)F.O=c1[nH]ccc2nc(N[C@@H]3CCCNC3)nc(Nc3ccc(S(=O)(=O)N4CCOCC4)cc3)c12.O=c1[nH]ccc2nc(N[C@@H]3CCCNC3)nc(Nc3ccc(S(=O)(=O)N4CCOCC4)cc3)c12` [GSK2177277A]: the potency estimated from few doses in the test on CDC7 (compound concentrations: 100 nM and 1000 nM (sheet 'Samples'), CATDS: 4.24338957308735E-2) was 14.6 nM; in the test on CDK5 (CATDS: 6.6467271298615597E-3), 1280 nM; in the test on DJA1 (CATDS: 6.2286028327955796E-3), 1850 nM; with JAK2 (compound concentrations: 100 nM and 1000 nM (sheet 'Samples'), CATDS: 4.8200913683498499E-2) it was 12.1 nM; in the test with MAP4K1 (compound concentrations: 100 nM and 1000 nM (sheet 'Samples'), CATDS: 2.52445457055663E-2), 34.1 nM; with PRKCB (compound concentrations: 100 nM and 1000 nM (sheet 'Samples'), CATDS: 6.2704651327109501E-3) it was 1770 nM. In addition, the potency estimated from few doses with ULK3 (compound concentrations: 100 nM and 1000 nM (sheet 'Samples'), CATDS: 1.28018633148979E-2) was 140 nM.
Consider `CS(=O)(=O)Nc1cccc(-c2ccc3c(NC(=O)C4CC4)n[nH]c3c2)c1` [SB-742864], for which, in the test on DJA1 (CATDS: 0.110016860770891), the potency estimated from few doses was 1630 nM.
Regarding `CCN(CC)Cc1ccc(Nc2nccc(-c3cnn4ncccc34)n2)cc1` [GW780056X], the potency estimated from few doses in the test on CDK6 (compound concentrations: 100 nM and 1000 nM (sheet 'Samples'), CATDS: 6.8164228175802102E-2) was 83.2 nM; with NQO2 (compound concentrations: 100 nM and 1000 nM (sheet 'Samples'), CATDS: 3.67642918881117E-2), 274 nM.
For `COc1ccc(-c2cc3c(N)ncnc3o2)cc1` [GW642138X], the potency estimated from few doses in the test with CDK6 (compound concentrations: 100 nM and 1000 nM (sheet 'Samples'), CATDS: 0.103985986158265) was 1700 nM; in the test on IRAK4 (compound concentrations: 100 nM and 1000 nM (sheet 'Samples'), CATDS: 9.7145824911744297E-2), 1950 nM; in the test on STK26 (CATDS: 0.100922192371782) it was 1800 nM.
In the case of `c1cnn2ncc(-c3ccnc(Nc4ccc5c(c4)OCCO5)n3)c2c1` [GW806290X], the potency estimated from few doses is 1390 nM in the test with CDK6 (compound concentrations: 100 nM and 1000 nM (sheet 'Samples'), CATDS: 2.20968603607638E-2); 1730 nM in the test with MAP2K1 (CATDS: 2.0774102889224599E-2).
For `CN(c1ccc(NC(=O)NCCN2CCOCC2)cc1)c1ccnc(Nc2ccc(CS(C)(=O)=O)cc2)n1.Cl` [GW830365A], the potency estimated from few doses in the test on PIK3CA (CATDS: 0.11596893366526) is 201 nM.
With `COc1ccc(Nc2nccc(-c3ccc(NC(=O)c4cc5cc(F)ccc5[nH]4)cc3)n2)cc1` [GSK1229496A], the potency estimated from few doses with JAK2 (compound concentrations: 100 nM and 1000 nM (sheet 'Samples'), CATDS: 0.41035402481259398) was 584 nM.
Consider `COC(=O)c1cccc(NC(=O)NC2CCN(c3ccnc(Nc4cc(OC)c(OC)c(OC)c4)n3)C2)c1` (stereo not shown) [GSK1379767A], for which the potency estimated from few doses in the test on MAP2K1 (CATDS: 9.4958067467462701E-2) is 2010 nM.
In the case of `CCn1c(-c2nonc2N)nc2c(C#CC(C)(C)O)nc(O[C@@H](CN)c3ccccc3)cc21.O=C(O)C(F)(F)F` [GSK1007102B], in the test on PRKCB (setting [1]), the potency estimated from few doses is 111 nM.
With `CS(=O)(=O)CCn1c(=O)c(Oc2ccc(F)cc2F)cc2cnc(NC3CCOCC3)nc21` [RO5027956-000], the figures for the potency estimated from few doses in the test on ACAD11 (setting [1]), with JAK2 (setting [1]) and with NLK (setting [1]) were 1690 nM, 65.6 nM and 55.9 nM, respectively.
As for `CN(C)CC(O)COc1ccc(Nc2nccc(-c3cnn4nc(N5CCOCC5)ccc34)n2)cc1` (stereo not shown) [GW767488X], the potency estimated from few doses in the test with CDK6 (setting [1]) is 1050 nM; with IRAK4 (setting [1]), 1630 nM; with NLK (setting [1]), 2180 nM; in the test with NQO2 (setting [1]), 1230 nM.
For `O=C1N=C(NCCCc2ccccc2)S/C1=C\c1ccc2ncccc2c1` [RO4493941-000], in the test on PIK3CA (CATDS: 0.11301780685695401), the potency estimated from few doses was 241 nM.
As for `COc1cc[nH]c1/C=C1\C(=O)Nc2ccc(F)c(C#CC3(O)CCNCC3)c21.Cl` [RO0282986-001], the potency estimated from few doses was 1450 nM with DJA1 (CATDS: 9.7728158080224396E-3); 889 nM with IRAK4 (compound concentrations: 100 nM and 1000 nM (sheet 'Samples'), CATDS: 1.1177652842318E-2); 391 nM with JAK1; 1120 nM in the test with MAP2K1 (CATDS: 1.0458763538178499E-2); 1000 nM with MAP4K1 (compound concentrations: 100 nM and 1000 nM (sheet 'Samples'), CATDS: 1.0790478017061501E-2); 644 nM with NQO2 (compound concentrations: 100 nM and 1000 nM (sheet 'Samples'), CATDS: 1.2433043587811299E-2).
For the compound `O=C(O)C(F)(F)F.O=c1[nH]ccc2nc(N[C@@H]3CCNC3)nc(Nc3cc(Cl)cc(Cl)c3)c12` [GSK2188764A], the potency estimated from few doses with MAP4K1 (setting [1]) is 1030 nM.
Take `CC(C)Oc1ccc2c(-c3ccnc(Nc4ccc(N5CCN(C)CC5)cc4)n3)cnn2n1` [GW696155X]: the potency estimated from few doses with CDC7 (setting [1]) was 1440 nM; in the test with NQO2 (setting [1]), 1060 nM; in the test with ULK3 (setting [1]), 290 nM.
